Experimental data from PubChem BioAssay (Tox21).
Results filed as inconclusive are left out. Active and inactive are the calls of the source. Unless noted, calls follow the shape of the dose curve; as a rule, active = well fitted curve in the direction sought with a large enough effect in the repeat runs; inconclusive = weak or mixed curves; inactive = no such curve, though single readings can be large; an effect the other way counts as inactive or inconclusive.

Key:
[1] = qHTS assay to identify aromatase inhibitors - cell viability counter screen (AID 743084);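 also: cells stimulated with testosterone during compound exposure; nearly all actives have a fitted effect of over 55% in size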
[2] = qHTS assay to identify small molecule that activate the aryl hydrocarbon receptor (AhR) signaling pathway - cell viability counter screen (AID 743086);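 also: HepG2 liver cells carrying the AhR DRE luciferase reporter; series mostly up to about 70 µM; nearly all actives have a fitted effect of over 45% in size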
Procedure, shortened: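 Cytotoxicity counter screen: CellTiter-Fluor signal (30 min, 37 C) in 4000 HepG2 cells/well carrying the DRE-luciferase reporter, following 24 h compound exposure at 37 C.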

[3] = target: Peroxisome proliferator-activated receptor gamma (Homo sapiens) (UniProt P37231); test: qHTS assay to identify small molecule agonists of the peroxisome proliferator-activated receptor gamma (PPARg) signaling pathway (AID 743094; active = well fitted activation curve with a large enough effect in the signal ratio in the repeat runs, not every such curve was filed as active; the % refers to the signal ratio)
Procedure, shortened: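 Compounds dissolved in DMSO were added to PPARg UAS-bla HEK293H cells for 17 h at 37C, and reporter expression was quantified by fluorescence intensity after 1 h with LiveBLAzer B/G FRET substrate.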

[4] = target: Peroxisome proliferator-activated receptor gamma (Homo sapiens) (UniProt P37231); test: qHTS assay to identify small molecule antagonists of the peroxisome proliferator-activated receptor gamma (PPARg) signaling pathway (AID 743191; calls by dose curve; also: series mostly up to about 63 µM; nearly all actives have a fitted effect of over 30% in size)
Procedure, shortened: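 Beta-lactamase reporter under UAS control in HEK293H PPARg-bla cells; compound treatment 17 h at 37C. Read-out: fluorescence intensity after 1 h room-temperature incubation with LiveBLAzer B/G FRET substrate.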

[5] = qHTS assay to identify small molecule antagonists of the peroxisome proliferator-activated receptor gamma (PPARg) signaling pathway - cell viability counter screen (AID 743194); also: nearly all actives have a fitted effect of over 55% in size
Procedure, shortened: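 Viability was measured as CellTiter-Glo luminescence in GeneBLAzer PPARg UAS-bla HEK293H cells. These cells had been exposed 17 h at 37 C to compounds together with rosiglitazone at 50 nM final, with the beta-lactamase readout taken in the same wells.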

[6] = qHTS assay for small molecule agonists of the antioxidant response element (ARE) signaling pathway - cell viability counter screen (AID 743203; calls by dose curve; also: nearly all actives have a fitted effect of over 55% in size)
Procedure, shortened: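 Following 16 hrs of compound treatment at 37C, HepG2 cells with an ARE-controlled beta-lactamase gene were lysed with CellTiter-Glo. Luminescence was read after 30 min at room temperature.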

[7] = qHTS assay for small molecule activators of the heat shock response signaling pathway - cell viability counter screen (AID 743209); also: nearly all actives have a fitted effect of over 50% in size
Procedure, shortened: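 Readout: CellTiter-Glo luminescence, 30 min at room temperature. System: HSE-bla HeLa cells, 1500/well, plated overnight. Treatment: compounds in DMSO, 5 h at 37 C.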

[8] = qHTS assay to identify small molecule agonists of the peroxisome proliferator-activated receptor delta (PPARd) signaling pathway - cell viability counter screen (AID 743211); also: nearly all actives have a fitted effect of over 55% in size
Procedure, shortened: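 Viability of GeneBLAzer PPARd UAS-bla HEK293H cells was assessed after 17 h compound incubation at 37C, using CellTiter-Glo reagent added after the reporter read and luminescence recorded 30 min later.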

[9] = qHTS assay to identify small molecule antagonists of the peroxisome proliferator-activated receptor delta (PPARd) signaling pathway - cell viability counter screen (AID 743213); also: nearly all actives have a fitted effect of over 50% in size
Procedure, shortened: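 PPARd-bla HEK293H cells were treated with compounds plus agonist L165041 (300 nM final) for 17 h at 37 C. Viability was then read in the same wells by CellTiter-Glo luminescence after 30 min at room temperature.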

[10] = qHTS assay to identify small molecule antagonists of the farnesoid-X-receptor (FXR) signaling pathway - cell viability counter screen (AID 743221; active = well fitted cell-killing curve with a large enough effect in the repeat runs, not every such curve was filed as active; also: nearly all actives have a fitted effect of over 50% in size)
Procedure, shortened: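 Quantitative HTS of the Tox21 10K library run in parallel with the beta-lactamase reporter read. HEK 293T cells carrying a UAS-driven bla reporter got compound and 50 uM CDCA (final) for 16 h; ATP-based luminescence followed.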

[11] = target: Vitamin D3 receptor (Homo sapiens) (UniProt P11473); test: qHTS assay to identify small molecule agonists of the vitamin D receptor (VDR) signaling pathway (AID 743222; calls by dose curve)
Procedure, shortened: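 In VDR-bla cells, compound-induced beta-lactamase expression is quantified by FRET substrate fluorescence. Treatment lasts 16 h at 37C; substrate develops 2 h at room temperature.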

[12] = target: Vitamin D3 receptor (Homo sapiens) (UniProt P11473); test: qHTS assay to identify small molecule antagonists of the vitamin D receptor (VDR) signaling pathway (AID 743223; active = well fitted inhibition curve with a large enough effect in the signal ratio in the repeat runs, not every such curve was filed as active; the % refers to the signal ratio)
Procedure, shortened: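 Fluorescence from LiveBLAzer B/G FRET substrate, read after 2 h at room temperature, reflects beta-lactamase reporter activity in VDR-bla cells treated 16 h at 37C with compounds and agonist 1alpha,25-dihydroxyvitamin D3 (3 nM final).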

[13] = qHTS assay for small molecule agonists of the antioxidant response element (ARE) signaling pathway (AID 743202; active = well fitted activation curve with a large enough effect in the signal ratio in the repeat runs, not every such curve was filed as active; the % refers to the signal ratio)
Procedure, shortened: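 Quantitative high-throughput format in HepG2 cells bearing an integrated ARE-beta-lactamase reporter. Compound exposure lasted 16 h at 37 C, and fluorescence was read 2 h after adding LiveBLAzer B/G substrate at room temperature.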

[14] = target: Peroxisome proliferator-activated receptor delta (Homo sapiens) (UniProt Q03181); test: qHTS assay to identify small molecule agonists of the peroxisome proliferator-activated receptor delta (PPARd) signaling pathway (AID 743212; calls by dose curve)
Procedure, shortened: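 HEK293H PPARd-bla cells; 5 h preincubation 37 C/5% CO2; compound (DMSO) 37 C; LiveBLAzer B/G FRET substrate 2 h RT; fluorescence intensity.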

[15] = qHTS assay to identify small molecule agonists of the farnesoid-X-receptor (FXR) signaling pathway - cell viability counter screen (AID 743218); also: nearly all actives have a fitted effect of over 45% in size
Procedure, shortened: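 Parallel cytotoxicity test: compound-treated (16 h, 37 C) HEK 293T FXR-bla reporter cells were lysed with CellTiter-Glo and luminescence recorded.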

[16] = target: Aryl hydrocarbon receptor (Homo sapiens) (UniProt P35869); test: qHTS assay to identify small molecule that activate the aryl hydrocarbon receptor (AhR) signaling pathway (AID 743085);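 also: HG2L7.5c1 human HepG2 liver cells with stably integrated DRE-driven firefly reporter; series mostly up to about 70 µM; nearly all actives have a fitted effect of over 15% in size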
Procedure, shortened: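 Steps: seed HepG2-AhR-luc cells; allow 5 h at 37C; pin-transfer test compound or vehicle; incubate 24 h at 37C; add viability dye (30 min, 37C) and read fluorescence; add luciferase substrate (30 min, RT) and read luminescence.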

[17] = qHTS assay for small molecule activators of the heat shock response signaling pathway (AID 743210; active = well fitted activation curve with a large enough effect in the signal ratio in the repeat runs, with a control signal flat, not every such curve was filed as active; the % refers to the signal ratio;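 also: HeLa cells with beta-lactamase reporter driven by heat shock elements; series mostly up to about 63 µM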)
Procedure, shortened: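 HeLa HSE-bla cells, overnight plating; cpd in DMSO 5 h, 37 C; LiveBLAzer B/G FRET substrate 2.5 h RT; fluorescence intensity read.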

[18] = target: Peroxisome proliferator-activated receptor delta (Homo sapiens) (UniProt Q03181); test: qHTS assay to identify small molecule antagonists of the peroxisome proliferator-activated receptor delta (PPARd) signaling pathway (AID 743215; active = well fitted inhibition curve with a large enough effect in the signal ratio in the repeat runs, not every such curve was filed as active; the % refers to the signal ratio;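 also: cells stimulated with agonist L165041 at 300 nM final during compound exposure; series mostly up to about 62 µM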)
Procedure, shortened: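 HEK293H UAS-bla, PPARd; agonist L165041 300 nM final with cpd in DMSO; 37 C 17 h; FRET substrate, RT 2 h; fluorescence intensity.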

[19] = target: Bile acid receptor (Homo sapiens) (UniProt Q96RI1); test: qHTS assay to identify small molecule antagonists of the farnesoid-X-receptor (FXR) signaling pathway (AID 743217; active = well fitted inhibition curve with a large enough effect in the signal ratio in the repeat runs, not every such curve was filed as active; the % refers to the signal ratio)
Procedure, shortened: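 GeneBLAzer FXR-UAS-bla HEK 293T, CDCA-stimulated (50 uM final). Compound treatment 16 h, 37 °C. Detection: beta-lactamase cleavage of B/G FRET substrate, fluorescence.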

[20] = target: Bile acid receptor (Homo sapiens) (UniProt Q96RI1); test: qHTS assay to identify small molecule agonists of the farnesoid-X-receptor (FXR) signaling pathway (AID 743220; active = well fitted activation curve with a large enough effect in the signal ratio in the repeat runs, not every such curve was filed as active; the % refers to the signal ratio)
Procedure, shortened: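 Beta-lactamase reporter under UAS control in GeneBLAzer FXR HEK 293T cells (5000/well) measured with LiveBLAzer FRET substrate after 2 h at room temperature. Compound exposure lasted 16 h at 37C.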
% is scaled to controls: 0 for no effect and ±100 for the full control effect.

Sequence of Peroxisome proliferator-activated receptor delta (Homo sapiens) (Q03181 whole entry, looked up): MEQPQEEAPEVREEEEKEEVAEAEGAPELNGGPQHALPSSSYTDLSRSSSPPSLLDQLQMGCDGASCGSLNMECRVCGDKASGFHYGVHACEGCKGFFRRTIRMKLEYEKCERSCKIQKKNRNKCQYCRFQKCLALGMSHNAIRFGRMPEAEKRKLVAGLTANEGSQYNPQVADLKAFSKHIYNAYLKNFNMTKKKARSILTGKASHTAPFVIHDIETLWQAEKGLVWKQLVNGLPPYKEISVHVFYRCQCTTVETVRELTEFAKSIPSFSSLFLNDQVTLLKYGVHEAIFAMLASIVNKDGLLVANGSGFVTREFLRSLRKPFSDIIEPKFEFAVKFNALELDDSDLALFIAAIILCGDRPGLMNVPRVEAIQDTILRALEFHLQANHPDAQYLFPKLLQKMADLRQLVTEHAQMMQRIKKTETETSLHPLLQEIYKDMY
Sequence of Aryl hydrocarbon receptor (Homo sapiens) (P35869 whole entry, looked up): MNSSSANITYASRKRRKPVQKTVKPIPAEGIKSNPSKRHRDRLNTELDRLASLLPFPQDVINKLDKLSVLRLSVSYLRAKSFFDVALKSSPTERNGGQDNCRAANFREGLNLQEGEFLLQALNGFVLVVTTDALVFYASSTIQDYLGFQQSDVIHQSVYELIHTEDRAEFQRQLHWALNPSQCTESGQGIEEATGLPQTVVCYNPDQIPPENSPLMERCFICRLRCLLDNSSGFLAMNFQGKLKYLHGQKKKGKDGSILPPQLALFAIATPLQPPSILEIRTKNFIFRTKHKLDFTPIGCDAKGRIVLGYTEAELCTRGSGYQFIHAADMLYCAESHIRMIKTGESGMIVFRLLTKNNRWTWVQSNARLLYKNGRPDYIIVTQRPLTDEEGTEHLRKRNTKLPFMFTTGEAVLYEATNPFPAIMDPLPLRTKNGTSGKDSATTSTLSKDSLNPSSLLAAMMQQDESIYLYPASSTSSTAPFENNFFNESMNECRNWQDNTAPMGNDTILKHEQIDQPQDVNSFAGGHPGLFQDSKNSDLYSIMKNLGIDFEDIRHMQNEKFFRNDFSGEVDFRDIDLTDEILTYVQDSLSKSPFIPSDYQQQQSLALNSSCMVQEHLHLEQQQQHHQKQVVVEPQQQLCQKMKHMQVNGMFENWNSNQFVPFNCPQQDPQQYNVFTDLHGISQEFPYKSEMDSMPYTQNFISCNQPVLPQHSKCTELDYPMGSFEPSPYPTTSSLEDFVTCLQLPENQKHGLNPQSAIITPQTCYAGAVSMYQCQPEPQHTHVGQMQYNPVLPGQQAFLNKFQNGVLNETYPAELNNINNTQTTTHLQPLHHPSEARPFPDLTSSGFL
Sequence of Vitamin D3 receptor (Homo sapiens) (P11473 whole entry, looked up): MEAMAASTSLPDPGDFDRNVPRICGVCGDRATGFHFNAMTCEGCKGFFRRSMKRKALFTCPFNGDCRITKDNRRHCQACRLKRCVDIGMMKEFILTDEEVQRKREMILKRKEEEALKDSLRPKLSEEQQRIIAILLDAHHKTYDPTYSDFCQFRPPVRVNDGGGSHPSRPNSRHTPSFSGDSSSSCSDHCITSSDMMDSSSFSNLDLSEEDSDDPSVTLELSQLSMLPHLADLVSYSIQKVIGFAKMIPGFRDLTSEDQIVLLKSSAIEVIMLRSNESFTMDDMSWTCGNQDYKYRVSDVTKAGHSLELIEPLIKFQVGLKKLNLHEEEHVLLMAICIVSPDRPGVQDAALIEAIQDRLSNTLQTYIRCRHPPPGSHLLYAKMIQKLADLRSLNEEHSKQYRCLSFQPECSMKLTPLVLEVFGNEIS
Sequence of Bile acid receptor (Homo sapiens) (Q96RI1 whole entry, looked up): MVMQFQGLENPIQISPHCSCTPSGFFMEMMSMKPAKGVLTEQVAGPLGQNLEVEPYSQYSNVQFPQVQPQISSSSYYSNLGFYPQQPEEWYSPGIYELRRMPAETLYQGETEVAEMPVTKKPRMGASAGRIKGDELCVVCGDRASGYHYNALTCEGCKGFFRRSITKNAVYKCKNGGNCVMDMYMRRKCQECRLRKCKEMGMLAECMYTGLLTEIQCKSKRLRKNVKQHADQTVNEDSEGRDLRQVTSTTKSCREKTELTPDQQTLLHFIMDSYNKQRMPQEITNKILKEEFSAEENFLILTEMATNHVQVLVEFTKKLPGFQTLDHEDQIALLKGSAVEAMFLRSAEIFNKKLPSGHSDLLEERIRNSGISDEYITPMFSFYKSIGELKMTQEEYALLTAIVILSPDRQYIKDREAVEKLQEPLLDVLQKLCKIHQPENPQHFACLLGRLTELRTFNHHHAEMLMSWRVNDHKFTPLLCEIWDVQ
Sequence of Peroxisome proliferator-activated receptor gamma (Homo sapiens) (P37231 whole entry, looked up): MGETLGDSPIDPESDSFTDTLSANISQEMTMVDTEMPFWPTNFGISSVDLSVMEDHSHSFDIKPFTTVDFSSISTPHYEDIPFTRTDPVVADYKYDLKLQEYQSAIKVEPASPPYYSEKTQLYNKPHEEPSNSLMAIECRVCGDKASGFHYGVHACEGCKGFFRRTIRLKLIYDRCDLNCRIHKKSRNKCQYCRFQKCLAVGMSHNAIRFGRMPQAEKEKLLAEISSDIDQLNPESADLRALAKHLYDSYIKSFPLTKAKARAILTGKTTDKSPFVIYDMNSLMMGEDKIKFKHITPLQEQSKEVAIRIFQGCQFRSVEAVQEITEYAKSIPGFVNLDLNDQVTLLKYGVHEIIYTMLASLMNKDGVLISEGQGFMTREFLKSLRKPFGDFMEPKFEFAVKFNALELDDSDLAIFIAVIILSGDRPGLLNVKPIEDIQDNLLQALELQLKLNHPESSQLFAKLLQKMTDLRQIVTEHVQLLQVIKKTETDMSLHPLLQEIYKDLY

CC1(C)OC[C@@H](COC(=O)CCc2ccc(OC[C@@H](O)CNCCNC(=O)N3CCOCC3)cc2)O1
inactive: Potency [1] | Potency [2] | Potency [3] | Potency [4] | outcome [5] | outcome [6] | outcome [7] | outcome [8] | outcome [9] | outcome [10] | outcome [11] | outcome [12]

O=C(O)CC(C(=O)O)S(=O)(=O)O (stereo not drawn)
inactive: Potency [1] | Potency [2] | Potency [3] | Potency [4] | outcome [5] | Potency [13] | outcome [6] | outcome [8] | outcome [14] | outcome [15] | outcome [10] | outcome [11]

NC(N)=NCCN1CCCCCCC1
inactive: Potency [1] | Potency [16] | activity change, negative = cytotoxicity [5] 6.29% [at 0.55 µM] | activation [13] 4.68% [at 0.756 µM] | viability change, negative = cytotoxic [6] -0.232% [at 0.756 µM] | activity change, negative = cytotoxicity [7] -20.4% [at 0.55 µM] | activation [17] -0.075% [at 0.55 µM] | activity change, negative = cytotoxicity [8] 8.58% [at 0.55 µM] | activation [14] 3.33% [at 0.55 µM] | viability change, negative = cytotoxic [9] 2.8% [at 0.575 µM] | ratio activity, negative = inhibition [18] 5.69% [at 0.575 µM] | viability change, negative = cytotoxic [15] 2.57% [at 0.55 µM] | activity change, negative = cytotoxicity [10] -1.17% [at 0.55 µM]

Cc1ccnc(NS(=O)(=O)c2ccc(N)cc2)n1
inactive: Potency [1] | Potency [2] | Potency [3] | Potency [4] | outcome [5] | Potency [13] | outcome [6] | outcome [7] | outcome [17] | outcome [8] | outcome [9] | outcome [19] | outcome [15] | outcome [10] | outcome [11] | outcome [12]

CCOC(=O)CCC(=O)OCC
inactive: Potency [1] | Potency [2] | Potency [3] | Potency [4] | outcome [5] | Potency [13] | outcome [6] | outcome [7] | outcome [8] | outcome [14] | outcome [9] | outcome [18] | outcome [15] | outcome [10] | outcome [12]

CC(C)(N)C#N
inactive: Potency [1] | Potency [2] | Potency [3] | Potency [4] | outcome [5] | Potency [13] | outcome [6] | outcome [7] | outcome [17] | outcome [8] | outcome [14] | outcome [9] | outcome [18] | outcome [15] | outcome [10]

CC(C)(C)OC(=O)c1cccc(N)c1
inactive: Potency [1] | Potency [2] | Potency [3] | Potency [4] | outcome [5] | Potency [13] | outcome [6] | outcome [7] | outcome [17] | outcome [8] | outcome [14] | outcome [9] | outcome [18] | outcome [15] | outcome [10] | outcome [11]

CCCCOC(=O)CCC(C)=O
inactive: Potency [1] | Potency [16] | Potency [3] | outcome [5] | Potency [13] | outcome [6] | outcome [7] | outcome [8] | outcome [14] | outcome [15] | outcome [10] | outcome [11]

CN1[C@@H]2CC[C@H]1CC(OC(=O)C(O)c1ccccc1)C2 (stereo partly drawn)
inactive: Potency [1] | Potency [2] | Potency [3] | Potency [4] | outcome [5] | Potency [13] | outcome [6] | outcome [17] | outcome [8] | outcome [14] | outcome [9] | outcome [15] | outcome [10] | outcome [11] | outcome [12]

C[N+]12CCC(CC1)C(OC(=O)C(O)(c1ccccc1)c1ccccc1)C2 (stereo not drawn)
inactive: Potency [1] | Potency [2] | Potency [3] | Potency [4] | outcome [5] | outcome [6] | outcome [7] | outcome [19] | outcome [15] | outcome [10] | outcome [11] | outcome [12]

CCCCS(=O)(=O)N[C@@H](Cc1ccc(OCCCCC2CCNCC2)cc1)C(=O)O
inactive: Potency [1] | Potency [2] | Potency [3] | Potency [4] | outcome [5] | Potency [13] | outcome [6] | outcome [7] | outcome [8] | outcome [14] | outcome [9] | outcome [18] | outcome [15] | outcome [10]

O=S(=O)(O)c1cccc2c(S(=O)(=O)O)cccc12
inactive: Potency [1] | Potency [2] | Potency [3] | Potency [4] | outcome [5] | Potency [13] | outcome [6] | outcome [7] | outcome [8] | outcome [9] | outcome [10] | outcome [11]

CC(C)(C#N)Nc1nc(Cl)nc(NC2CC2)n1
inactive: Potency [1] | Potency [2] | Potency [3] | Potency [4] | outcome [5] | Potency [13] | outcome [6] | outcome [7] | outcome [17] | outcome [8] | outcome [14] | outcome [9] | outcome [18] | outcome [19] | outcome [15] | outcome [20] | outcome [10] | outcome [11]

CC(C)COC(=O)c1ccc(N)cc1
inactive: Potency [1] | Potency [2] | Potency [3] | Potency [4] | outcome [5] | Potency [13] | outcome [6] | outcome [7] | outcome [17] | outcome [8] | outcome [14] | outcome [15] | outcome [10] | outcome [11] | outcome [12]

O=S(=O)(O)c1cccc(S(=O)(=O)O)c1
inactive: Potency [1] | Potency [2] | Potency [3] | Potency [4] | outcome [5] | outcome [6] | outcome [8] | outcome [14] | outcome [15] | outcome [10] | outcome [12]

Cc1ccc(C(=O)c2ccc(CC(=O)O)n2C)cc1
inactive: Potency [1] | Potency [16] | Potency [3] | outcome [5] | Potency [13] | outcome [6] | outcome [7] | outcome [8] | outcome [10] | outcome [12]

O=S(=O)(O)c1cc(O)c(O)c(S(=O)(=O)O)c1
inactive: Potency [1] | Potency [16] | Potency [3] | Potency [4] | outcome [5] | outcome [6] | outcome [7] | outcome [17] | outcome [8] | outcome [14] | outcome [9] | outcome [19] | outcome [20] | outcome [10] | outcome [11]
